Test results from PubChem BioAssay (NCI).
Compounds without any hit were thinned out: in the full panel of roughly 83,000, 20% have a hit.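 Cell lines were cultured in 96-well plates, exposed to a single compound concentration, and assessed for percent growth 48 hours later.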 Values without a mark were called inactive. Activity calls are given as the source filed them. The calls were made as follows: active = growth percent below 10; inactive = the rest.

Tests used:
Experiment in all cases: NCI-60 one-dose screen, 48 h (100 = growth as untreated, 0 = no growth, -100 = all killed)
Details in all cases: 10 µM unless noted
BT-549 breast = test system: BT-549 breast
MDA-MB-435 melanoma = test system: MDA-MB-435 melanoma
SW-620 colon = test system: SW-620 colon
MCF7 breast = test system: MCF7 breast
HCT-116 colon = test system: HCT-116 colon
HCC-2998 colon = test system: HCC-2998 colon
KM12 colon = test system: KM12 colon

CCOC(=O)c1csc(NC(=O)CSc2nc3sc4c(c3c(=O)n2-c2ccc(Cl)cc2)CCCC4)n1
growth (BT-549 breast): 99% | growth (MDA-MB-435 melanoma): 93.6% | growth (SW-620 colon): 103% | growth (MCF7 breast): 84.3% | growth (HCT-116 colon): 105% | growth (HCC-2998 colon): 121% | growth (KM12 colon): 109%

COC(=O)C(C)NS(=O)(=O)/N=C1\NC(=O)NC1=C(Cl)Cl (centres undefined)
growth (BT-549 breast): 109% | growth (MDA-MB-435 melanoma): 105% | growth (SW-620 colon): 124% | growth (MCF7 breast): 98% | growth (HCT-116 colon): 102% | growth (HCC-2998 colon): 113% | growth (KM12 colon): 105%

CN(C)CCCNc1c2ccc(Cl)cc2nc2c1oc1ccccc12
growth (BT-549 breast): 53.4% | growth (MDA-MB-435 melanoma): -40.6% (active) | growth (SW-620 colon): -1.01% (active) | growth (MCF7 breast): -21.7% (active) | growth (HCT-116 colon): -19.8% (active) | growth (HCC-2998 colon): -70.8% (active) | growth (KM12 colon): 1.73% (active)

CCN1CCN(/C(=N\c2sc(-c3ccccc3)nc2-c2ccccc2)c2ccccc2)CC1
growth (BT-549 breast): 90.9% | growth (MDA-MB-435 melanoma): 88% | growth (SW-620 colon): 84.9% | growth (MCF7 breast): 67.3% | growth (HCT-116 colon): 62.4% | growth (HCC-2998 colon): 77.1% | growth (KM12 colon): 59.8%

C[C@@H]1CN(c2ccc3ncc(C#Cc4cncc(C(=O)Nc5ccc(CN6CCN(C)CC6)c(C(F)(F)F)c5)c4)n3n2)C[C@H](C)O1
growth (BT-549 breast): -27.2% (active) | growth (MDA-MB-435 melanoma): -90.1% (active) | growth (SW-620 colon): -52.3% (active) | growth (MCF7 breast): -64% (active) | growth (HCT-116 colon): -71.4% (active) | growth (HCC-2998 colon): -30% (active) | growth (KM12 colon): -7.61% (active)

NC(=O)c1cc(-c2ccc3ncnc(N4CCc5cc(F)c(Cl)cc54)c3c2)cnc1N
growth (BT-549 breast): -13.5% (active) | growth (MDA-MB-435 melanoma): 25.2% | growth (SW-620 colon): 35.9% | growth (MCF7 breast): 11% | growth (HCT-116 colon): 19.3% | growth (HCC-2998 colon): 37.5% | growth (KM12 colon): 29.9%

Nc1nc(N)c2c(n1)NC(c1ccc(F)cc1)CC(c1ccc(Nc3nc(NCCO)nc(Nc4ccc(Cl)cc4)n3)cc1)=N2 (centres undefined)
growth (BT-549 breast): 42.7% | growth (MDA-MB-435 melanoma): -71.4% (active) | growth (SW-620 colon): -52.8% (active) | growth (MCF7 breast): -66.5% (active) | growth (HCT-116 colon): -67.4% (active) | growth (HCC-2998 colon): -80.4% (active) | growth (KM12 colon): -16.9% (active)

Cc1[nH]nc2ncc(C#Cc3cncc(C(=O)Nc4ccc(CN5CCN(C)CC5)c(C(F)(F)F)c4)c3)cc12
growth (BT-549 breast): 64.5% | growth (MDA-MB-435 melanoma): 13.1% | growth (SW-620 colon): 4.05% (active) | growth (MCF7 breast): 43.8% | growth (HCT-116 colon): 8.54% (active) | growth (HCC-2998 colon): 44.4% | growth (KM12 colon): 8.98% (active)

Cn1ccnc1C(=O)/C=C/c1ccc(NC(=O)Nc2ccc(Cl)cc2)cc1
growth (BT-549 breast): 63.6% | growth (MDA-MB-435 melanoma): 75% | growth (SW-620 colon): 71% | growth (MCF7 breast): 38.1% | growth (HCT-116 colon): 25% | growth (HCC-2998 colon): 90.2% | growth (KM12 colon): 49.6%

N/C(=N\c1nc2c(Br)cccc2s1)C(Br)Br
growth (BT-549 breast): 29.2% | growth (MDA-MB-435 melanoma): -48.2% (active) | growth (SW-620 colon): -39.2% (active) | growth (MCF7 breast): -26.3% (active) | growth (HCT-116 colon): -56.1% (active) | growth (HCC-2998 colon): 3.14% (active) | growth (KM12 colon): 3.67% (active)

CSCCC(C(=O)O)N1C(=O)/C(=C/c2ccc(O)c(O)c2)SC1=S (centres undefined)
growth (BT-549 breast): 110% | growth (MDA-MB-435 melanoma): 102% | growth (SW-620 colon): 102% | growth (MCF7 breast): 93.4% | growth (HCT-116 colon): 99.5% | growth (HCC-2998 colon): 108% | growth (KM12 colon): 103%

Clc1ccc2oc3c(OCCCn4ccnc4)c4ccccc4nc3c2c1
growth (BT-549 breast): 95.7% | growth (MDA-MB-435 melanoma): 64.6% | growth (SW-620 colon): 36.1% | growth (MCF7 breast): 63.2% | growth (HCT-116 colon): 28.9% | growth (HCC-2998 colon): 72.1% | growth (KM12 colon): 55.8%

Cn1cc(-c2cc(N)n3nc(-c4cn(C)c5ccc(F)cc45)cc3n2)c2cc(F)ccc21
growth (BT-549 breast): 77.5% | growth (MDA-MB-435 melanoma): 5.54% (active) | growth (SW-620 colon): -36.6% (active) | growth (MCF7 breast): 10% | growth (HCT-116 colon): -92.8% (active) | growth (HCC-2998 colon): 1.23% (active) | growth (KM12 colon): 6.56% (active)

Clc1ccc(-c2cn3cc(Cc4ccc(Cl)c(Cl)c4)sc3n2)cc1
growth (BT-549 breast): 88.9% | growth (MDA-MB-435 melanoma): 35% | growth (SW-620 colon): 51.7% | growth (MCF7 breast): 49.2% | growth (HCT-116 colon): 54% | growth (HCC-2998 colon): 68.1% | growth (KM12 colon): 32.1%

Oc1c(Cl)cc(Cl)c2ccc(CN3CCCCC3)nc12
growth (BT-549 breast): 89.1% | growth (MDA-MB-435 melanoma): 42.1% | growth (SW-620 colon): 30.4% | growth (MCF7 breast): 28.9% | growth (HCT-116 colon): 21.3% | growth (HCC-2998 colon): 65% | growth (KM12 colon): 30.7%

CCN1C(=S)N(CC)C2C1N=C(SC)N2/N=C/C=C/c1ccccc1[N+](=O)[O-] (centres undefined)
growth (BT-549 breast): 107% | growth (MDA-MB-435 melanoma): 94.4% | growth (SW-620 colon): 99.4% | growth (MCF7 breast): 76.9% | growth (HCT-116 colon): 82.2% | growth (HCC-2998 colon): 112% | growth (KM12 colon): 97.6%

COc1ccc2[nH]cc(-c3cc(N)n4nc(-c5c[nH]c6ccc(OC)cc56)cc4n3)c2c1
growth (BT-549 breast): 105% | growth (MDA-MB-435 melanoma): -81.4% (active) | growth (SW-620 colon): -16% (active) | growth (MCF7 breast): 2.38% (active) | growth (HCT-116 colon): -88.2% (active) | growth (HCC-2998 colon): -4.06% (active) | growth (KM12 colon): -37.8% (active)

CCN1CCN(S(=O)(=O)c2oc(-c3ccc(Cl)cc3)nc2C#N)CC1
growth (BT-549 breast): 93.6% | growth (MDA-MB-435 melanoma): 62.6% | growth (SW-620 colon): -23.6% (active) | growth (MCF7 breast): 31.3% | growth (HCT-116 colon): 11.6% | growth (HCC-2998 colon): 115% | growth (KM12 colon): 91.7%

CN(C)CCCOc1c2ccc(Cl)cc2nc2c1oc1ccc(Cl)cc12
growth (BT-549 breast): 45.6% | growth (MDA-MB-435 melanoma): -10.2% (active) | growth (SW-620 colon): -82.9% (active) | growth (MCF7 breast): -80.9% (active) | growth (HCT-116 colon): 10.8% | growth (HCC-2998 colon): -67.9% (active) | growth (KM12 colon): -62.3% (active)

COc1cc(/C=C/C(=O)c2ccc(C(F)(F)F)cc2)ccc1Oc1nc(NCCO)nc(N2CCOCC2)n1
growth (BT-549 breast): 92.9% | growth (MDA-MB-435 melanoma): 78.9% | growth (SW-620 colon): -3.75% (active) | growth (MCF7 breast): 17% | growth (HCT-116 colon): -18.5% (active) | growth (HCC-2998 colon): 104% | growth (KM12 colon): 62.4%

CC(C)(C)Nc1nc2c(OCCc3ccccc3)cccn2c1-c1ccc(O)cc1
growth (BT-549 breast): 85.4% | growth (MDA-MB-435 melanoma): 72.5% | growth (SW-620 colon): 69% | growth (MCF7 breast): 45.4% | growth (HCT-116 colon): 38.2% | growth (HCC-2998 colon): 52.2% | growth (KM12 colon): 38.2%

NS(=O)(=O)c1cccc(Nc2nc(SCC(=O)c3ccc(Br)cc3)nc3ccccc23)c1
growth (BT-549 breast): -40.8% (active) | growth (MDA-MB-435 melanoma): 75.3% | growth (SW-620 colon): 63.7% | growth (MCF7 breast): 32.4% | growth (HCT-116 colon): 38.9% | growth (HCC-2998 colon): 86.1% | growth (KM12 colon): 69.7%

OC1CCc2c(-c3ccc4ncnc(N5CCc6cc(F)c(Cl)cc65)c4c3)cncc21 (centres undefined)
growth (BT-549 breast): 46.5% | growth (MDA-MB-435 melanoma): 62.7% | growth (SW-620 colon): 85.1% | growth (MCF7 breast): 23.4% | growth (HCT-116 colon): 66.9% | growth (HCC-2998 colon): 72.1% | growth (KM12 colon): 66.2%

COc1ccc(Cc2nn(CC(=O)N/N=C/c3ccc(Cl)cc3)c(=O)c3c(C)noc23)cc1
growth (BT-549 breast): 93.9% | growth (MDA-MB-435 melanoma): 94.5% | growth (SW-620 colon): 69% | growth (MCF7 breast): 83.5% | growth (HCT-116 colon): 36.4% | growth (KM12 colon): 85.9%

C[C@@H](Nc1c(C#N)cnc2ccc(-c3cnc(N)nc3)cc12)c1ccccc1
growth (BT-549 breast): -14.1% (active) | growth (MDA-MB-435 melanoma): 11% | growth (SW-620 colon): 14.9% | growth (MCF7 breast): 10.9% | growth (HCC-2998 colon): 32% | growth (KM12 colon): 18.6%

Clc1ccc2oc3c(NCCCN4CCOCC4)c4ccccc4nc3c2c1
growth (BT-549 breast): 67.8% | growth (MDA-MB-435 melanoma): 22% | growth (SW-620 colon): 15% | growth (MCF7 breast): 7.12% (active) | growth (HCC-2998 colon): 28.9% | growth (KM12 colon): 26.5%
